Data: PubChem BioAssay (NCI)
Compounds without any hit were thinned out: in the full panel of roughly 83,000, 20% have a hit.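 The endpoint reported here, percent growth, reads 100 for growth as untreated, 0 for no net growth and -100 for all cells dead.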 Values without a mark were called inactive. The source made the active and inactive calls. The calls were made as follows: active = growth percent below 10; inactive = the rest.

Columns and labels:
Assay in all cases: NCI-60 one-dose screen, 48 h (100 = growth as untreated, 0 = no growth, -100 = all killed)
HCT-15 colon = conditions: 10 µM unless noted
HT29 colon = conditions: 10 µM unless noted
SNB-75 CNS = conditions: 10 µM unless noted
U251 CNS = conditions: 10 µM unless noted
PC-3 prostate = conditions: 10 µM unless noted
SK-MEL-5 melanoma = conditions: 10 µM unless noted
UACC-62 melanoma = conditions: 10 µM unless noted
LOX IMVI melanoma = conditions: 10 µM
SK-MEL-28 melanoma = conditions: 10 µM unless noted
SK-MEL-2 melanoma = conditions: 10 µM unless noted
EKVX NSCLC = conditions: 10 µM unless noted
UO-31 renal = conditions: 10 µM unless noted
TK-10 renal = conditions: 10 µM unless noted
ACHN renal = conditions: 10 µM unless noted
CAKI-1 renal = conditions: 10 µM unless noted
A498 renal = conditions: 10 µM unless noted
CCRF-CEM leukemia = conditions: 10 µM unless noted
MOLT-4 leukemia = conditions: 10 µM unless noted
SN12C renal = conditions: 10 µM unless noted

SMILES | growth (HCT-15 colon) | growth (HT29 colon) | growth (SNB-75 CNS) | growth (U251 CNS) | growth (PC-3 prostate) | growth (SK-MEL-5 melanoma) | growth (UACC-62 melanoma) | growth (LOX IMVI melanoma) | growth (SK-MEL-28 melanoma) | growth (SK-MEL-2 melanoma) | growth (EKVX NSCLC) | growth (UO-31 renal) | growth (TK-10 renal) | growth (ACHN renal) | growth (CAKI-1 renal) | growth (A498 renal) | growth (CCRF-CEM leukemia) | growth (MOLT-4 leukemia) | growth (SN12C renal) [%]
Cc1cc(=O)oc2cc(OCCCOc3ccc(/C=C/C(=O)Nc4ccccc4N)cc3)ccc12 | 38% | 37.4% | 36.2% | 32.2% | 32% | -91.2% (active) | 21% | -76.5% (active) | 32% | 48.7% | 31.2% | -22.9% (active) | 49.8% | 34.6% | 29.6% | 11.2% | 9.74% (active) | 12.5% | 
CC(C)CSc1nc(NCCc2c[nH]c3ccccc23)c(C#N)c(-c2ccccc2)n1 | 22.6% | 4.54% (active) | 82.8% | 33.5% | 17.8% | 27.3% | 77.3% | 33.3% | 87.3% | 75.6% | 39.7% | 72.2% | 110% | 69.3% | 50.8% | 67.9% | 30.2% | 30.7% | 
O=C(c1ccc(Cl)cc1)c1ccc(OCCCN2CCN(c3ccncc3)CC2)cc1 | -18.6% (active) | 11.2% | 69.4% | 28.6% | 26.9% | -47.7% (active) | -63.5% (active) | 10.1% | 14.8% | 70.1% | 32.6% | 40% | 82.2% | 74% | 56.7% | 80.5% | 21.5% | 15.7% | 
Cc1sc(C(NC(=O)OCCn2c([N+](=O)[O-])cnc2C)C(F)(F)Cl)nc1-c1ccc(OC(F)(F)F)cc1 (stereo not given) | -92.5% (active) | -83.4% (active) | -32.9% (active) | -85.7% (active) | -65.1% (active) | -99.5% (active) | -96.1% (active) | -98.3% (active) | -92.2% (active) | -90.7% (active) | -98% (active) | -95.5% (active) | -91.7% (active) | -98.5% (active) | -76.6% (active) | -89.7% (active) | -17.4% (active) | 2.22% (active) | 
COc1ccc(/C=C/c2nc3ccccc3nc2Nc2cccc(C)c2)cc1 | 104% | 101% | 99% | 96.1% | 96.5% | 95.7% | 83.4% | 108% | 108% | 102% | 89% | 78.4% | 173% | 98.3% | 72.9% | 118% |  | 82.7% | 92.7
CC1(C)CC[C@]2(C(=O)O)CC[C@]3(C)C(=CCC4[C@@]5(C)C[C@@H](O)[C@@H]6OC(c7ccc(F)cc7)OC[C@@]6(C)C5CC[C@]43C)C2C1 (stereo not given in full) | 13.4% | 25.4% | 82.3% | 14.7% | 17.6% | 17.2% | 45.5% | 19.9% | 53.9% | 18.1% | 20.5% | 25.6% | 26.9% | 13.3% | 33.6% | 46.8% | 14.6% | 8.69% (active) | 31.8
COc1ccc(-c2nc(SCC(C)C)nc(NCCc3c[nH]c4ccccc34)c2C#N)cc1 | 29.4% | 35% | 74.1% | 40.7% | 24% | 37.2% | 76.2% | 46.1% | 71.5% | 80.9% | 40.5% | 57.2% | 120% | 69.5% | 54.1% | 97.4% | 36.2% | 40.4% | 
Nc1cccc(SCc2cc3ccccc3[nH]c2=O)c1 | 43.3% | 65.7% | 83.1% | 64.1% | 63% | -4.45% (active) | 4.09% (active) | 9.48% (active) | 61.6% | 56.4% | 43.4% | 39.1% | 64.3% | 17.6% | 34.2% | 69.7% | 33% | 36.1% | 
